Whole data set: some 33,000 sequences, median “e-score” near -0.05, cut for the highest 2% near 0.38. Many of the other results were omitted from the sample, so the highest values are more common in it than they were.

This assay addresses T1, SIX1-Q177R homeodomain (human, UniProt Q15475 108-198, Q177R).
T1 sequence: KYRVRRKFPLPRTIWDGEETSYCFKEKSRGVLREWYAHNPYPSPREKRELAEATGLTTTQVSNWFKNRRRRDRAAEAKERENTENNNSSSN
Description: universal protein binding microarray; Universal all-10-mer PBM (8x60K, AMADID 030236), 300 nM GST-tagged protein, Alexa Fluor 488 anti-GST; buffer, salt, pH and temperature not stated (as in Berger); high values mean tight binding. Particulars: protein: ivt; tags: N-terminal GST; dsDNA, one strand shown. The procedure, abridged: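 GST-tagged homeodomains were made by in vitro transcription/translation and quantified by anti-GST western blot against a recombinant GST standard curve. They were applied in duplicate at 300 nM final concentration to universal 'all 10-mer' protein binding microarrays (8×60K format). Binding was quantified as 8-mer E-scores with the Universal PBM Analysis Suite.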
For the sequence GTGTCATA, the binding signal is 0.458 ± 0.00496 E-score.

Consider ATGTAACA, for which the binding signal was found to be 0.2716 ± 0.000905 E-score. The figure for ATGTTACA is 0.177 ± 0.00778 E-score; for ACCTCCCA it is 0.191 ± 0.00743 E-score; for ATGCCAAG it is 0.162 ± 0.0414 E-score.

On to CCCTTCCC, for which the binding signal worked out at 0.181 ± 0.0277 E-score. Turning to ACACATAC, the binding signal stood at 0.18 ± 0.0765 E-score. The result for CACATTTC reads 0.186 ± 0.0176 E-score. For GCTGTACA, the binding signal is 0.208 ± 0.0271 E-score. The result for AAGTGTGA reads 0.188 ± 0.0231 E-score; that for CACCTGTC, 0.224 ± 0.0498 E-score; that for CACTATAC, 0.261 ± 0.0244 E-score. The figure for AGTCAGTG is 0.207 ± 0.0189 E-score. The result for ACCCAGTG reads 0.21 ± 0.0315 E-score; that for ACTCCCGC, 0.253 ± 0.0194 E-score.

With ATGGTGTA, the binding signal is 0.4792 ± 0.00274 E-score. For CGCCGTGC, the binding signal came to 0.188 ± 0.0146 E-score. The result for AGTGTCTA reads 0.3723 ± 0.00362 E-score. As for GAGGGTGC, the binding signal was determined as 0.237 ± 0.0114 E-score.

In the case of GAAACACC, the binding signal came to 0.4545 ± 0.000905 E-score.

As for CCTATAAC, the binding signal turned out to be 0.194 ± 0.0389 E-score. The figure for GTATCAGA is 0.284 ± 0.0131 E-score; for CACCAGCA it is 0.341 ± 0.0362 E-score; for ATGGGTGC it is 0.154 ± 0.0381 E-score.

For the sequence ACACCAAT, the binding signal is 0.473 ± 0.00609 E-score. The figure for ACCCCCAG is 0.23 ± 0.0356 E-score; for GTGGACAC it is 0.419 ± 0.0259 E-score. Consider AAGGGGGT, for which the binding signal was 0.293 ± 0.0313 E-score.

For the sequence GATGTGTA, the binding signal is 0.19 ± 0.00781 E-score. Regarding GTGTCCAA, the binding signal is 0.419 ± 0.0151 E-score. The figure for ACACCGGA is 0.476 ± 0.00539 E-score; for ACCTAACA it is 0.203 ± 0.0209 E-score. The result for CGGGGTCA reads 0.269 ± 0.0255 E-score; that for GCGGACAC, 0.406 ± 0.0139 E-score. The figure for ACGTGTCT is 0.337 ± 0.00126 E-score. Consider CACCTGCG, for which the binding signal amounted to 0.26 ± 0.0138 E-score. As to AACACTGA, the binding signal came out at 0.35 ± 0.0172 E-score. In the case of GAGTGTCA, the binding signal was 0.45 ± 0.0122 E-score.

Consider AGTACCCC, for which the binding signal came out at 0.2867 ± 0.00256 E-score.

For the sequence GATACGGA, the binding signal was found to be 0.215 ± 0.00231 E-score.

Regarding ACGTAACA, the binding signal turned out to be 0.199 ± 0.0228 E-score.

For the sequence ACCTACAC, the binding signal was determined as 0.4302 ± 0.00419 E-score. The result for AAAGTGTC reads 0.36 ± 0.0233 E-score; that for TCACACGA, 0.226 ± 0.00234 E-score; that for ACGTGTTA, 0.352 ± 0.0237 E-score. The figure for ACACATAT is 0.239 ± 0.0295 E-score; for CCCCCGAG it is 0.188 ± 0.0196 E-score; for GGGATGTA it is 0.159 ± 0.0364 E-score.

As for ACTGCGTG, the binding signal turned out to be 0.29 ± 0.0171 E-score.

Turning to GTGTTGTA, the binding signal came to 0.389 ± 0.00682 E-score. As to CCCGACCC, the binding signal is 0.187 ± 0.0176 E-score. CACACGTG: the binding signal turned out to be 0.362 ± 0.00543 E-score. The figure for AGTGTCGG is 0.4212 ± 0.00372 E-score. The figure for AACGAGTG is 0.189 ± 0.0329 E-score; for CGTGTCAC it is 0.462 ± 0.0133 E-score.

For the sequence GATAACAC, the binding signal turned out to be 0.4333 ± 0.00385 E-score. The result for ACGACCCG reads 0.179 ± 0.0515 E-score; that for CGCGTATC, 0.155 ± 0.05 E-score. With GCTACACC, the binding signal stood at 0.473 ± 0.00658 E-score. Turning to TGCGAACA, the binding signal came out at 0.158 ± 0.012 E-score. On to ATATGGTG, for which the binding signal was 0.245 ± 0.0104 E-score.

With CCGTGACA, the binding signal is 0.307 ± 0.00911 E-score. For GTATCGGA, the binding signal worked out at 0.2544 ± 0.00158 E-score. The figure for CTTACTCC is 0.194 ± 0.0358 E-score; for ACCCTGAA it is 0.21 ± 0.0501 E-score.

In the case of ACTACACG, the binding signal turned out to be 0.4206 ± 0.00315 E-score.

In the case of AAACACTA, the binding signal was determined as 0.298 ± 0.0405 E-score. The figure for CACGAACG is 0.207 ± 0.0299 E-score; for GGGTATCA it is 0.3904 ± 0.00193 E-score. As to CCCACCCC, the binding signal came out at 0.304 ± 0.0356 E-score.

Regarding ACTAGGGA, the binding signal was 0.18 ± 0.018 E-score. The result for CCGTGCTC reads 0.226 ± 0.0264 E-score; that for CACCCGGG, 0.327 ± 0.0154 E-score. The result for ACTTCTTA reads 0.183 ± 0.0236 E-score; that for ATCAGGTG, 0.224 ± 0.00902 E-score; that for AGTATACA, 0.235 ± 0.0155 E-score. The figure for ACACTCGT is 0.351 ± 0.0272 E-score; for CAGATTCG it is 0.161 ± 0.0252 E-score; for ACCGGTAT it is 0.212 ± 0.02 E-score.

On to CACTGTAC, for which the binding signal worked out at 0.194 ± 0.0212 E-score.

Regarding ACACACGA, the binding signal worked out at 0.251 ± 0.0465 E-score. The figure for CCACGACA is 0.27 ± 0.00989 E-score; for GGAGTTAA it is 0.266 ± 0.0274 E-score; for AAGTGTCA it is 0.418 ± 0.0194 E-score. Turning to CAGTGTAA, the binding signal came to 0.42 ± 0.0273 E-score. As to GCGTGACA, the binding signal turned out to be 0.254 ± 0.0158 E-score. For ACACCCGG, the binding signal came to 0.4824 ± 0.0027 E-score.

For the origin of these results see paper PMC10668032, “Altered binding affinity of SIX1-Q177R correlates with enhanced WNT5A and WNT pathway effector expression in Wilms tumor”.
